The whole screen tested about 290,000 compounds, of which about 1,800 (0.62%) were called active. The full list was thinned out, with actives kept by preference. Unmarked numbers belong to inactive results. Cut-off read from the data, not from the text of the source: active = inhibition above about 50%; inactive = the rest.

For 59 compounds, inhibition results are on record in PubChem BioAssay AID1566 (Sanford-Burnham Center for Chemical Genomics, 2009).

This assay is described as follows: NOD2 signaling inhibitors, cell-based, luminescence, uHTS, HEK293 (AID 1566). Conditions: HEK293 NOD2/NF-kB luciferase reporter, at 4 µM, hits give high values. A general note: Reporter assays use an easily measured gene product as a stand-in for the process of interest.
For `CCOC(=O)CNC(=S)N(CCCN1CCN(C)CC1)Cc1cccs1`, the inhibition is -1.4%. Regarding `Cc1ccccc1S(=O)(=O)Oc1cccc2c(O)cccc12`, the inhibition is 1.5%.

With `CCC(=O)Nc1cc2nn(-c3ccccc3)nc2cc1Cl`, the inhibition is -189%.

`CCCN(CCC)c1ncnc2c1cnn2-c1ccc(OC)cc1`: the inhibition is -123%. With `Cc1cccc(NS(=O)(=O)c2ccc(NC(=O)N3CCCCC3)cc2)c1`, the inhibition is 33.7%. Under `COC(=O)C1=C(C(=O)OC)[C@@H]2N(C)c3ccc(OC)cc3[C@@]23C[C@@H](C(=O)OC)N(C(=O)C2CCC2)C3=N1` stands -5.5%; under `Cc1ccccc1C(=O)Nc1ccc(N2CCN(C(=O)c3ccco3)CC2)cc1`, 3.9%. For the compound `COc1ccc(Oc2nc3c(c(=O)n(C)c(=O)n3C)n2C)cc1`, the inhibition was 26.2%. `Cc1ccc(Cn2c(=O)c3ccccc3n3c(SCC(=O)N4CCCCC4C)nnc23)cc1` (centres undefined): the inhibition is 8.3%.

In the case of `Cc1cc(=O)[nH]c(SCC(=O)Nc2ccnc3ccccc23)n1`, the inhibition is 26.4%. As for `COc1ccc(/C=C2\CCC/C(=C\C=N\N(C)C)C2=O)cc1`, the figure is -25.5%; as for `Cc1ccc(-c2cn3cc(C)ccc3n2)cc1`, 71.8% (active); as for `CC(C)CNC(=O)COC(=O)c1c2c(nc3ccccc13)CCC2`, 6.3%.

For the compound `COc1cccc(OCC(=O)Nc2ccncc2)c1`, the inhibition is 19.9%. `Cc1[nH]n(-c2ccccc2)c(=O)c1-c1ccc(Cl)cc1`: the inhibition was -50.4%. For `O=C(c1ccc(S(=O)(=O)Cc2cc(F)ccc2F)c([N+](=O)[O-])c1)N1CCCC1`, the inhibition is 3.3%. For `COc1cc(C(=O)NCc2ccc(-c3nc4ccccc4s3)cc2)cc(OC)c1OC`, the inhibition is -72.3%. As to `Cc1ccc(S(=O)(=O)Cc2ccc(C(=O)N3CCN(c4cccc(C)c4C)CC3)o2)cc1`, the inhibition is 13.8%.

For `COc1cc(NC(=O)COc2ccc(Cl)cc2)ccc1-c1cc2ccccc2oc1=O`, the inhibition was 16.1%. As for `Cc1nc(SCc2ccccc2)nc2c1CCC2`, the figure is -57.5%; as for `Cc1nc2ccc(NS(=O)(=O)c3ccc(F)cc3)cc2s1`, 12.4%; as for `CC(C)(C)c1ccc(OC(=O)Nc2ccc(O)c(C(=O)O)c2)cc1`, 51.6% (active). Take `O=C(CSc1nnc(-c2ccc(F)cc2)o1)Nc1ccc(S(=O)(=O)N2CCCCCC2)cc1`: the inhibition is -4.4%. On to `Nc1cc(=O)[nH]c(SCc2ccc(Cl)cc2Cl)n1`, for which the inhibition is 58.1% (active). Take `O=C(CNC(=O)C1COc2ccccc2O1)N/N=C/c1ccc(O)cc1O` (centres undefined): the inhibition is 8.2%. Under `Cc1ccc2nc(NC(=O)CCCC(=O)O)sc2c1` stands 54.8% (active); under `CC(=O)Nc1ccc(S(=O)(=O)N2CCN(CC(=O)NC3CCCC3)CC2)cc1`, -8.9%. Take `O=C(Nc1ccc(N2CCOCC2)cc1)Nc1cnsn1`: the inhibition is -3.9%. In the case of `O=C(NCCN1CCOCC1)c1ccccc1N1C(=O)[C@@H]2Cc3c([nH]c4ccccc34)C(c3ccccc3)N2C1=O` (some centres undefined), the inhibition is 5.2%.

As for `c1ccc2nc(-c3ccc(N4CCOCC4)cc3)ccc2c1`, the inhibition is -59.7%. Consider `COc1ccccc1NS(=O)(=O)c1cccc(C(=O)NN=C2CCCC2)c1`, for which the inhibition was 4.3%. As for `CC(OC(=O)C1CCN(S(=O)(=O)c2ccc(Cl)cc2)CC1)C(=O)N1CCc2ccccc21` (centres undefined), the figure is -4.3%; as for `FC(F)(F)c1ccc(N2CCN(c3cc(-c4ccccc4)nc4ncnn34)CC2)nc1`, 52% (active); as for `COc1ccc(-c2cc(=O)oc3cc(OC(C)C(=O)O)ccc23)cc1` (centres undefined), -5.9%. Under `CC(=O)N/C(N)=N/c1nc2cc(C)ccc2o1` stands -93.3%; under `CC(NC(=O)CSc1nc2ccccc2n1CCC#N)c1ccc(F)cc1` (centres undefined), 19.2%; under `CC1CCN(S(=O)(=O)c2ccc(NC(=O)CNC3CCCCC3)cc2)CC1`, -15.2%.

On to `COc1ccc(N2C(N)=NC(N)=NC2(C)C)cc1`, for which the inhibition is -2.7%. Consider `COc1ccc(C)cc1Nc1n[n+](-c2ccccc2)c(-c2ccc(N(C)C)cc2)s1`, for which the inhibition is 8.3%. On to `Cc1cc(C)c(C#N)c(SCc2nnc(-c3ccccc3[N+](=O)[O-])o2)n1`, for which the inhibition is -197%.

In the case of `O=C(N/N=C/c1ccccc1O)C1CC(=O)N(c2ccc(F)cc2)C1` (centres undefined), the inhibition was 59.3% (active). Consider `O=C1NCC(CN(c2ccccc2)c2ccccc2)O1` (centres undefined), for which the inhibition was 14.1%. Under `CCCC(=O)NC(c1ccc(C)cc1)c1ccc2cccnc2c1O` (centres undefined) stands 13%; under `COc1ccc(-c2nc(C#N)c(N3CCN(c4cccc(Cl)c4)CC3)o2)cc1OC`, 0.1%. `CN(c1ccc2nc3ccccc3c(=O)n2n1)C1CCCCC1`: the inhibition is 79% (active).

Regarding `CC(Sc1nnc(N)s1)C(=O)Nc1nccs1` (centres undefined), the inhibition is -1.1%. Consider `Cc1ccc(C)c(C(=O)CN2C(=O)c3ccccc3S2(=O)=O)c1`, for which the inhibition is -15%. As to `C=CCn1c(CSCc2ccccc2)nnc1SCC(=O)N1CCN(c2ccccc2)CC1`, the inhibition was 0.4%.

Take `O=C1CCN(Cc2ccc([N+](=O)[O-])cc2)CCN1[C@H](CO)c1ccccc1`: the inhibition was 8.7%.

As for `COc1ccc(NC(=O)c2cccc(OC(=S)N3CCOCC3)c2)cc1`, the inhibition was 18.5%.

Regarding `CCOc1cc2c3c(c1)C(C)CC(C)(C)N3C(=O)C2=O` (centres undefined), the inhibition was 10%. For `Cc1noc(C)c1C(=O)NCc1ccccc1`, the inhibition is 16.6%. In the case of `CCCc1nc2ccccc2c(C(=O)OCC(=O)Nc2cccc(S(=O)(=O)N3CCOCC3)c2)c1CC`, the inhibition was -4.4%. Take `CCOc1ccccc1NC(=O)CNC(=O)CNC(=O)Cc1ccccc1`: the inhibition is -3.4%. As for `Cc1cc(NC(=O)CSc2nnnn2C)n(-c2ccccc2)n1`, the figure is 6.4%; as for `O=C(Nc1ccccc1)c1c(F)cccc1F`, -8%; as for `COc1cc(/C=N\n2cnnc2)ccc1OCC(=O)Nc1ccc(C)cc1`, 12.5%. As for `O=C(NCCSCc1ccc(Cl)cc1)c1cccs1`, the figure is 6.3%. Take `Cc1ccn2cc(C(=O)N3CCCC(Nc4ccc(F)cc4)C3)nc2c1` (centres undefined): the inhibition was -9.3%.

In general, inhibition refers to the relative decrease from the control value, in per cent.
